Measured values as given in PubChem BioAssay (NCATS).
Results filed as inconclusive are left out. A number with no mark means an inactive call. Activity calls are given as the source filed them. The call rests on the fitted dose curve; in most records, active means well fitted inhibition curve with a large enough effect; inconclusive means small, poorly fitted or top-dose-only effect; inactive means flat fitted curve, though single readings scatter.

Tested on: TAB109
Assay: qHTS profiling for inhibitors of Plasmodium falciparum proliferation (AID 504749); further: nearly all actives have a fitted effect of over 60% in size;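 on activity, negative = inhibition: 0% = DMSO vehicle and full inhibition = artemisinin control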
Conditions: P. falciparum in erythrocytes, SYBR Green DNA, 72 h; series mostly up to 12.8 µM; activity, negative = inhibition: at the top concentration
How it was run: (§1)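 Infected RBCs, 0.3% parasitemia/2.5% Hct final; cpd 72 h, 37 C, 5% CO2; lysis buffer with saponin/triton/SYBR Green I, o/n RT dark; FI 485/535; norm. to artemisinin (0.29 uM) and DMSO.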
Potency means the concentration at half of the fitted maximal effect.

Row | SMILES | activity, negative = inhibition | Potency
1 | CC1(C)S[C@H]2C(NC(=O)[C@@H](N)c3ccc(O)cc3)C(=O)N2[C@@H]1C(=O)O (stereo not given in full) | 0.441% [at 28.7 µM] | –
2 | CN(C)CCc1c[nH]c2ccc(CC3COC(=O)N3)cc12 (stereo not given) | 6.64% [at 28.7 µM] | –
3 | NC(CCC(=O)N[C@@H](CS)C(=O)NCC(=O)O)C(=O)O (stereo not given in full) | – | 4.47 µM (active)
4 | CC(C)Oc1ccc2c(=O)cc(-c3ccccc3)oc2c1 | 6.01% [at 28.7 µM] | –
5 | CCCCCCCCCc1ccc(OCCOCCOCCOCCOCCOCCOCCOCCOCCO)cc1 | -28.9% [at 28.7 µM] | –
6 | N[C@@H]1C(O)OC(CO)C(O)C1O (stereo not given in full) | -1.01% [at 28.7 µM] | –
7 | CCC1OC(=O)CC(O)C(C)[C@@H](O[C@@H]2OC(C)[C@H](O[C@@H]3C[C@@](C)(O)C(O)C(C)O3)C(N(C)C)C2O)[C@H](CC=O)CC(C)C(=O)/C=C/C(C)=C/[C@@H]1COC1OC(C)C(O)C(OC)[C@@H]1OC (stereo not given in full) | – | 0.891 µM (active)
8 | CCC(=O)O[C@@]1(C(=O)CCl)C(C)CC2C3CCC4=CC(=O)C=C[C@@]4(C)[C@]3(F)C(O)C[C@]21C (stereo not given in full) | – | 11.2 µM (active)
9 | CC(=O)[C@]1(O)CCC2C3C=C(Cl)C4=CC(=O)C5CC5[C@@]4(C)C3CC[C@]21C (stereo not given in full) | 5.17% [at 28.7 µM] | –
10 | CO[C@]12C(COC(N)=O)C3=C(C(=O)C(C)=C(N)C3=O)N1CC1NC12 (stereo not given in full) | – | 2.24 µM (active)
11 | C[C@@]12C=CC(=O)C=C1CCC1C3CC(O)[C@@](O)(C(=O)CO)[C@]3(C)CC(O)[C@]12F (stereo not given in full) | 7.79% [at 28.7 µM] | –
12 | CCC(C)C(=O)OC1CC(O)C=C2C=CC(C)C(CCC(O)CC(O)CC(=O)O)C21 (stereo not given) | 5.88% [at 28.7 µM] | –
13 | OCC1OC(n2cnc3c(=S)nc[nH]c32)C(O)C1O (stereo not given) | -22.3% [at 28.7 µM] | –

Tested on: TAB113
Assay: as above
Conditions: P. falciparum in erythrocytes, SYBR Green DNA, 72 h; series mostly up to 12.8 µM; activity, negative = inhibition: at the top concentration
How it was run: as §1

Row | SMILES | activity, negative = inhibition | Potency
14 | CN(C)CCc1c[nH]c2ccc(CC3COC(=O)N3)cc12 (stereo not given) | 6.39% [at 28.7 µM] | –
15 | C[C@@]12CCC(=O)C=C1C=CC1C2CC[C@]2(C)C1CC[C@@]21CCC(=O)O1 (stereo not given in full) | -1.29% [at 28.7 µM] | –
16 | NC(CCC(=O)N[C@@H](CS)C(=O)NCC(=O)O)C(=O)O (stereo not given in full) | – | 7.94 µM (active)
17 | CC(C)Oc1ccc2c(=O)cc(-c3ccccc3)oc2c1 | -5.7% [at 28.7 µM] | –
18 | CCCCCCCCCc1ccc(OCCOCCOCCOCCOCCOCCOCCOCCOCCO)cc1 | -28.8% [at 28.7 µM] | –
19 | N[C@@H]1C(O)OC(CO)C(O)C1O (stereo not given in full) | 10.2% [at 28.7 µM] | –
20 | CC(=O)[C@]1(O)CCC2C3C=C(Cl)C4=CC(=O)C5CC5[C@@]4(C)C3CC[C@]21C (stereo not given in full) | 6.55% [at 28.7 µM] | –
21 | CO[C@]12C(COC(N)=O)C3=C(C(=O)C(C)=C(N)C3=O)N1CC1NC12 (stereo not given in full) | – | 0.891 µM (active)
22 | COC1OC(CO)C(OC2OC(C(=O)O)C(OC3OC(COS(=O)(=O)O)C(OC4OC(C(=O)O)C(OC5OC(CO)C(OC6OC(C(=O)O)C(OC7OC(COS(=O)(=O)O)C(OC8OC(C(=O)O)=C[C@H](O)C8OS(=O)(=O)O)C(O)C7NC(C)=O)[C@@H](O)C6O)C(O)C5NC(C)=O)[C@@H](O)C4O)C(O)C3NC(C)=O)[C@@H](O)C2O)C(O)C1NC(C)=O (stereo not given in full) | – | 14.1 µM (active)
23 | C[C@@]12C=CC(=O)C=C1CCC1C3CC(O)[C@@](O)(C(=O)CO)[C@]3(C)CC(O)[C@]12F (stereo not given in full) | 3.21% [at 28.7 µM] | –
24 | CCC1OC(=O)C(C)[C@@H](O[C@H]2C[C@@](C)(OC)C(O)C(C)O2)C(C)[C@@H](O[C@@H]2OC(C)CC(N(C)C)C2O)[C@@](C)(O)CC(C)C(=O)[C@@H](C)C(O)[C@]1(C)O (stereo not given in full) | -3.37% [at 28.7 µM] | –
25 | CC1C2CCC3C4CC=C5CC(N(C)C)CC[C@@]5(C)C4CC[C@@]32CN1C (stereo not given in full) | -11.2% [at 28.7 µM] | –
26 | CCC(C)C(=O)OC1CC(O)C=C2C=CC(C)C(CCC(O)CC(O)CC(=O)O)C21 (stereo not given) | 8.7% [at 28.7 µM] | –
27 | OCC1OC(n2cnc3c(=S)nc[nH]c32)C(O)C1O (stereo not given) | 2.69% [at 28.7 µM] | –

Tested on: TAB165
Assay: as above
Conditions: P. falciparum in erythrocytes, SYBR Green DNA, 72 h; series mostly up to 12.8 µM; activity, negative = inhibition: at the top concentration
How it was run: as §1

Row | SMILES | activity, negative = inhibition | Potency
28 | CC1(C)S[C@H]2C(NC(=O)[C@@H](N)c3ccc(O)cc3)C(=O)N2[C@@H]1C(=O)O (stereo not given in full) | -0.958% [at 28.7 µM] | –
29 | CN(C)CCc1c[nH]c2ccc(CC3COC(=O)N3)cc12 (stereo not given) | 5.83% [at 28.7 µM] | –
30 | NC(CCC(=O)N[C@@H](CS)C(=O)NCC(=O)O)C(=O)O (stereo not given in full) | – | 3.98 µM (active)
31 | CC(C)Oc1ccc2c(=O)cc(-c3ccccc3)oc2c1 | -5.31% [at 28.7 µM] | –
32 | CCCCCCCCCc1ccc(OCCOCCOCCOCCOCCOCCOCCOCCOCCO)cc1 | – | 7.08 µM (active)
33 | N[C@@H]1C(O)OC(CO)C(O)C1O (stereo not given in full) | -14% [at 28.7 µM] | –
34 | CC(=O)[C@]1(O)CCC2C3C=C(Cl)C4=CC(=O)C5CC5[C@@]4(C)C3CC[C@]21C (stereo not given in full) | 5.3% [at 28.7 µM] | –
35 | CO[C@]12C(COC(N)=O)C3=C(C(=O)C(C)=C(N)C3=O)N1CC1NC12 (stereo not given in full) | – | 0.447 µM (active)
36 | C[C@@]12C=CC(=O)C=C1CCC1C3CC(O)[C@@](O)(C(=O)CO)[C@]3(C)CC(O)[C@]12F (stereo not given in full) | 4.27% [at 28.7 µM] | –
37 | CCC1OC(=O)C(C)[C@@H](O[C@H]2C[C@@](C)(OC)C(O)C(C)O2)C(C)[C@@H](O[C@@H]2OC(C)CC(N(C)C)C2O)[C@@](C)(O)CC(C)C(=O)[C@@H](C)C(O)[C@]1(C)O (stereo not given in full) | -13.5% [at 28.7 µM] | –
38 | CC1C2CCC3C4CC=C5CC(N(C)C)CC[C@@]5(C)C4CC[C@@]32CN1C (stereo not given in full) | 13.9% [at 28.7 µM] | –
39 | CCC(C)C(=O)OC1CC(O)C=C2C=CC(C)C(CCC(O)CC(O)CC(=O)O)C21 (stereo not given) | 2.57% [at 28.7 µM] | –
40 | OCC1OC(n2cnc3c(=S)nc[nH]c32)C(O)C1O (stereo not given) | -5.18% [at 28.7 µM] | –
